The supplement of paper PMC10121225
Where a name gives a salt, the structure may show the parent alone.

Tested on: hN + hpA co-culture (H1 iNGN2 human neurons + human primary astrocytes)
Experiment: presynaptic density (SYNAPSIN1 puncta per MAP2 neurite area), Z-score vs DMSO controls; higher = more presynaptic puncta (synapse-promoting)
Conditions: 3 µM; 72 h
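Note: immunostained co-cultures imaged by high-content microscopy, Z-score per plate against mean and SD of 0.1% DMSO wells, compounds added on differentiation day 18, analysed day 21.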

Compared with `NC(=O)C1CCCc2c1[nH]c1ccc(Cl)cc21` (stereo not drawn) [6-Chloro-2,3,4,9-tetrahydro-1H-carbazole-1-carboxamide], `O=C(NC(Cc1cc(=O)[nH]c2ccccc12)C(=O)O)c1ccc(Cl)cc1` (stereo not drawn) is lower in “presynaptic density (Z-score)” value: 0.159 for the first, -0.611 for the second.

Going from `CCNC(=O)c1noc(-c2cc(C(C)C)c(O)cc2O)c1-c1ccc(CN2CCOCC2)cc1` to `O=C(Nc1nc2cccc(-c3ccc(CN4CCS(=O)(=O)CC4)cc3)n2n1)C1CC1` [Filgotinib (GLPG0634)], the “presynaptic density (Z-score)” value falls from 3.55 to -0.645.

Going from `COc1ccc(CC(C)NCC(O)c2ccc(O)c(NC=O)c2)cc1` (stereo not drawn) to `CC(CCc1ccccc1)NCC(O)c1ccc(O)c(C(N)=O)c1` (stereo not drawn) [Labetalol HCl], the “presynaptic density (Z-score)” value falls from 0.254 to -0.733.

First: Cc1ccccc1C(=O)Nc1ccc(C(=O)N2CCCC(O)c3cc(Cl)ccc32)c(C)c1 (stereo not drawn) [Tolvaptan]
Second: Cc1ccc(C(=O)N(CCCN)[C@@H](c2oc3cc(Cl)ccc3c(=O)c2Cc2ccccc2)C(C)C)cc1
The “presynaptic density (Z-score)” value of the first is higher: 0.77 for the first, -3.49 for the second.

First: Cc1cn([C@H]2C=C[C@@H](CO)O2)c(=O)[nH]c1=O [Stavudine (d4T)]
Second: Cc1ccc2c(=O)c3cccc(CC(=O)O)c3oc2c1C [DMXAA (Vadimezan)]
The “presynaptic density (Z-score)” value of the first is higher: 0.723 for the first, -1.15 for the second.

First: CCCC(C)NC(=O)c1ccc(Cl)c(Cl)c1 (stereo not drawn)
Second: CCOC(=O)[C@H](CCc1ccccc1)N[C@@H](C)C(=O)N1C(=O)N(C)C[C@H]1C(=O)O [Imidapril HCl]
The “presynaptic density (Z-score)” value of the first is lower: -0.211 for the first, -0.0695 for the second.

Going from `O=C(O)Cn1nnc(-c2cc(N3CCC(Oc4cc(F)ccc4Br)CC3)no2)n1` to `C[C@@H](Oc1cc(-n2cnc3ccc(CN4CCN(C)CC4)cc32)sc1C(N)=O)c1ccccc1C(F)(F)F`, the “presynaptic density (Z-score)” value falls from -0.606 to -1.83.

Compared with `COc1ccc2c(c1)c(C1=C(c3c[nH]c4ccccc34)C(=O)NC1=O)cn2CCCN(C)C`, `COc1ccc(COc2ccc(Cc3cnc(N)nc3N)cc2OC)cc1` is higher in “presynaptic density (Z-score)” value: -0.96 for the first, -0.788 for the second.

Compared with `CN(C)CCOc1ccc(/C(=C(/CCCl)c2ccccc2)c2ccccc2)cc1`, `O=C1[C@H](Cc2ccc(O)cc2)N2C(=O)CCN(C(=O)NCc3ccccc3)[C@H]2CN1Cc1cccc2ccccc12` is lower in “presynaptic density (Z-score)” value: -0.866 for the first, -0.969 for the second.

First: CS(=O)(=O)c1ccc(-c2cnc(N)c(C(=O)Nc3ccccc3)n2)cc1
Second: CNCc1ccc(-c2cc(-c3nc(-c4ccc(S(=O)(=O)C(C)C)cc4)cnc3N)on2)cc1
The “presynaptic density (Z-score)” value of the first is higher: -0.463 for the first, -1.03 for the second.

Going from `CC(=O)OCC(=O)NCCCOc1cccc(CN2CCCCC2)c1` to `Cc1[nH]c(/C=C2\C(=O)Nc3ccc(S(=O)(=O)Cc4c(Cl)cccc4Cl)cc32)c(C)c1C(=O)N1CCC[C@@H]1CN1CCCC1`, the “presynaptic density (Z-score)” value falls from -0.62 to -4.53.

First: CC(=O)Nc1nc2c(Oc3cc(-c4ccc(C(F)(F)F)cc4)ncn3)cccc2s1
Second: Oc1nc(-c2ccc(C(F)(F)F)cc2)nc2c1CSCC2
The “presynaptic density (Z-score)” value of the first is higher: 0.208 for the first, 0.167 for the second.

Compared with `Nc1cccc2c1C(=O)N(C1CCC(=O)NC1=O)C2=O` (stereo not drawn) [Pomalidomide], `COc1cccc2c1C(=O)c1c(O)c3c(c(O)c1C2=O)C[C@@](O)(C(C)=O)C[C@@H]3O[C@H]1C[C@H](N)[C@H](O)[C@H](C)O1` [Daunorubicin HCl] is lower in “presynaptic density (Z-score)” value: 0.469 for the first, 0.0215 for the second.

Compared with `COc1ccnc2[nH]cc(C(=O)C(=O)N3CCN(C(=O)c4ccccc4)C[C@H]3C)c12`, `O=C(N/N=C/c1ccc(O)c(O)c1)c1cc2ccccc2cc1O` is lower in “presynaptic density (Z-score)” value: 0.386 for the first, -0.146 for the second.

Going from `O=S(=O)(c1ccccc1)N(CC(F)(F)F)c1ccc(C(O)(C(F)(F)F)C(F)(F)F)cc1` to `CC(C)(Cc1ccc2ccccc2c1)NC[C@@H](O)COc1cccc(Cl)c1C#N`, the “presynaptic density (Z-score)” value falls from -0.732 to -2.26.

First: COc1cccc(C=NCCN=Cc2cccc(OC)c2[O-])c1[O-].[Cl-].[Mn+3]
Second: COc1ccc2[nH]c([S@@+]([O-])Cc3ncc(C)c(OC)c3C)nc2c1 [Esomeprazole Sodium]
The “presynaptic density (Z-score)” value of the first is lower: -0.63 for the first, 0.0968 for the second.

First: COc1nc(C)cnc1NS(=O)(=O)c1cccnc1-c1ccc(-c2nnco2)cc1 [Zibotentan (ZD4054)]
Second: NC(=O)c1ccc(-c2nc(-c3ccc4c(c3)OCO4)c(-c3ccccn3)[nH]2)cc1
The “presynaptic density (Z-score)” value of the first is lower: -1.1 for the first, 0.232 for the second.

Going from `O=C(NNc1nc2cc(F)ccc2n2cccc12)c1cnccn1` to `N#CC1(c2ccc(NC(=O)c3cccnc3NCc3ccncc3)cc2)CCCC1` [Apatinib], the “presynaptic density (Z-score)” value falls from -1.29 to -1.31.

Going from `CCc1c2c(nc3ccc(O)cc13)-c1cc3c(c(=O)n1C2)COC(=O)[C@]3(O)CC` to `Nc1ccc(C(=O)O)c(O)c1` [Sodium 4-Aminosalicylate], the “presynaptic density (Z-score)” value falls from 0.761 to 0.294.
